Values joined by “and” are separate entries in the source; they are usually repeats but may differ in a detail not shown here. Equal values may be shown once. Inconclusive results are not listed. Active and inactive are the calls of the source. Unless noted, the call rests on the fitted dose curve; in most records, active means well fitted curve in the direction sought with a large enough effect; inconclusive means small, poorly fitted or top-dose-only effect, or another doubt; inactive means no such curve, though single readings can be large; an effect the other way counts as inactive or inconclusive.
Assays:
PA-1 = assay: Primary qHTS to identify gynecologic anti-cancer compounds using libraries of approved drugs and bioactive compounds (AID 1345084); details: Gynecologic cancer cell panel viability, ATPlite luminescence, 48 h; series mostly up to 57.5 µM; further: nearly all actives have a fitted effect of over 55% in size; further: potency means the concentration at half of the fitted maximal effect
Method in brief: (§1)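 Cells, 1,000 per well, were allowed to settle for 16 h at 37 C before compound addition. Five concentrations were tested for 48 h, and viability was read by ATPlite luminescence after 15 min at room temperature.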

SKOV3 = assay: as above; details: Gynecologic cancer cell panel viability, ATPlite luminescence, 48 h; series mostly up to 57.5 µM
Method in brief: as §1

Tov-21-G = assay: as above; details: Gynecologic cancer cell panel viability, ATPlite luminescence, 48 h; series mostly up to 57.5 µM
Method in brief: as §1

Tov112D = assay: as above; details: Gynecologic cancer cell panel viability, ATPlite luminescence, 48 h; series mostly up to 57.5 µM
Method in brief: as §1

[1] = Drug repurposing screens with cells derived from glioblastoma tumor samples (AID 1345199); details: GBM patient neurospheres viability, ATP luminescence, 48 h; further: nearly all actives have a fitted effect of over 40% in size; further: potency means the concentration at half of the fitted maximal effect; on activity, negative = cell killing: on the % scale 0 is the no-effect control and ±100 the full control effect
Method in brief: (§2)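 Four patient lines of CD133+ GBM neurospheres were screened at several concentrations; hits were retested in those lines plus three slower-growing GBM lines, using 48-hour treatment and ATP-based viability.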

astro = assay: as above; details: viability, ATP luminescence, 48 h; series mostly up to 45.9 µM
Method in brief: as §2

[2] = target: Nuclear receptor subfamily 1 group I member 2 (Rattus norvegicus) (UniProt Q9R1A7); assay: qHTS assay for small molecule activators of the rat pregnane X receptor (rPXR) signaling pathway (AID 651751; call rule not given here; further: 0% is about no effect); details: rPXR reporter cells, luciferase (One-Glo), 24 h
[3] = qHTS assay for small molecule activators of the human pregnane X receptor (PXR) signaling pathway (AID 720659; call rule not given here; further: 0% is about no effect)
[4] = at 20 µM (top of the series), tumour line C
[5] = at 21.2 µM (top of the series), tumour line B
[6] = at 46.1 µM (top of the series), tumour line C
[7] = at 45.9 µM (top of the series), tumour line B
[8] = at 45.9 µM (top of the series), tumour line D
[9] = at 21.2 µM (top of the series), tumour line D
[10] = at 46 µM (top of the series), tumour line A

Sequence of Nuclear receptor subfamily 1 group I member 2 (Rattus norvegicus) (Q9R1A7 whole entry, looked up): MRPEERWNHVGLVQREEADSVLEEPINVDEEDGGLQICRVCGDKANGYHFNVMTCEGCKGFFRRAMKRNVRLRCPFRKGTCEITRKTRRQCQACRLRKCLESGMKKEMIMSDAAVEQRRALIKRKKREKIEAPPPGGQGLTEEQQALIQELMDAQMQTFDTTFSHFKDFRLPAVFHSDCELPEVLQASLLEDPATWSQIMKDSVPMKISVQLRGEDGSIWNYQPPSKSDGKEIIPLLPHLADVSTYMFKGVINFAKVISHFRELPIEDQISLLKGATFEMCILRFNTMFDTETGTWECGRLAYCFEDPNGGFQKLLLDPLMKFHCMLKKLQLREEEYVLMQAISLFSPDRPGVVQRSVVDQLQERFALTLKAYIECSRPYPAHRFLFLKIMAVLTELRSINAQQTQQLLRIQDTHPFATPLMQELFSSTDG

CCN(CCCCOC(=O)c1ccc(OC)c(OC)c1)C(C)Cc1ccc(OC)cc1 (stereo unspecified)
active: Potency ([1]; tumour line A) 5.62 µM
inactive: Potency (PA-1) | Potency (SKOV3) | Potency (Tov-21-G) | Potency (Tov112D) | activity, negative = cell killing [1, 4] -2.24% | activity, negative = cell killing [1, 5] -9.34% | Potency (astro)

Oc1ccc(Cl)c2cccnc12
inactive: Potency (PA-1) | Potency (SKOV3) | Potency (Tov-21-G) | Potency (Tov112D) | activity, negative = cell killing [1, 6] -0.921% | Potency (astro)

Cc1ccc(C(=O)C(C)CN2CCCCC2)cc1 (stereo unspecified)
inactive: Potency (PA-1) | Potency (SKOV3) | Potency (Tov-21-G) | Potency (Tov112D) | activity, negative = cell killing [1, 7] -5.6% and -9.58% | activity, negative = cell killing [1, 8] -3.01% and -24.6% | activity, negative = cell killing [1, 6] 4.06% and 1.53% | Potency (astro)

O=c1[nH]c(=O)n([C@H]2C[C@H](O)[C@@H](CO)O2)cc1C(F)(F)F
inactive: Potency (SKOV3) | Potency (Tov-21-G) | activity, negative = cell killing [1, 8] -28.4% | activity, negative = cell killing [1, 6] -13.3% | Potency (astro)
active: Potency (PA-1) 8.91 µM | Potency (Tov112D) 11.2 µM

NCCc1ccn[nH]1
inactive: Potency (PA-1) | Potency (Tov-21-G) | Potency (Tov112D) | activity, negative = cell killing [1, 4] -4.24% | activity, negative = cell killing [1, 5] -2.24% | activity, negative = cell killing [1, 9] 2.99% | activity, negative = cell killing ([1]; at 21.3 µM (top of the series), tumour line A) -21.3% | Potency (astro)

O=C1c2ccccc2C(=O)C1c1ccccc1
inactive: Potency (PA-1) | Potency (Tov-21-G) | Potency (Tov112D) | activity, negative = cell killing [1, 4] 22.2% | activity, negative = cell killing [1, 5] -2.67% | activity, negative = cell killing [1, 9] -10.9% | Potency (astro)

CCCCCCCCCCCCCCCC[N+](C)(C)CC
active: Potency (PA-1) 10 µM | Potency (SKOV3) 2.51 µM | Potency (Tov-21-G) 10 µM | Potency (Tov112D) 28.2 µM | Potency (astro) 5.62 µM

OC[C@H]1O[C@@H](n2cnc3c(=S)nc[nH]c32)[C@H](O)[C@@H]1O
inactive: Potency (SKOV3) | activity, negative = cell killing [1, 7] -25.4% | Potency (astro)
active: Potency (PA-1) 5.01 µM | Potency (Tov-21-G) 0.891 µM | Potency ([1]; tumour line A) 1.41 µM

O=C1[C@H]2CCCC[C@H]2C(=O)N1CCCCN1CCN(c2nsc3ccccc23)CC1
inactive: Potency (PA-1) | Potency (SKOV3) | Potency (Tov-21-G) | Potency (Tov112D) | Potency (astro)

Cc1ccc(O)c2ncccc12
inactive: Potency (PA-1) | Potency (SKOV3) | Potency (Tov-21-G) | Potency (Tov112D) | Potency (astro)

CC(=O)OCC(=O)NCCCOc1cccc(CN2CCCCC2)c1
inactive: Potency (PA-1) | Potency (Tov-21-G) | Potency (Tov112D) | activity, negative = cell killing [1, 7] 0.906% and -1.58% | activity, negative = cell killing [1, 8] -12.4% and -6.14% | activity, negative = cell killing [1, 10] -17.5% | activity, negative = cell killing [1, 6] -13.4% and 4.52% | Potency (astro)

c1ccc(-c2ccc(C(c3ccccc3)n3ccnc3)cc2)cc1 (stereo unspecified)
active: Potency ([1]; tumour line A) 3.55 µM | Potency ([1]; tumour line D) 11.2 µM
inactive: Potency (PA-1) | Potency (Tov-21-G) | Potency (Tov112D) | activity, negative = cell killing [1, 7] -29.4%

CC(C)(C)NC(=O)[C@@H]1CN(Cc2cccnc2)CCN1C[C@@H](O)C[C@@H](Cc1ccccc1)C(=O)N[C@H]1c2ccccc2C[C@H]1O
inactive: Potency (PA-1) | Potency (Tov-21-G) | Potency (Tov112D)

Cc1cc(N)c2cc(NC(=O)Nc3ccc4nc(C)cc(N)c4c3)ccc2n1
inactive: Potency (PA-1) | Potency (SKOV3) | Potency (Tov112D)
active: Potency (astro) 35.5 µM

Nc1ccc(C(=O)Nc2ccccc2N)cc1
inactive: Potency (SKOV3) | Potency (Tov112D)
active: Potency (PA-1) 11.2 µM

CC(=O)Oc1ccc(C(c2ccc(OC(C)=O)cc2)c2ccccn2)cc1
inactive: Potency (PA-1) | Potency (SKOV3) | activity, negative = cell killing [1, 7] -5.88% | activity, negative = cell killing [1, 8] -3.54% | activity, negative = cell killing [1, 10] -29.3% | max response [2] -3.28%

CC(Cc1cccc(C(F)(F)F)c1)NCCOC(=O)c1ccccc1 (stereo unspecified)
inactive: Potency (PA-1) | Potency (SKOV3) | Potency (Tov-21-G) | Potency (Tov112D) | Potency (astro)

C[n+]1c2cc(N)ccc2cc2ccc(N)cc21 (tested in a mixture with another compound)
active: Potency (PA-1) 5.01 µM | Potency (SKOV3) 12.6 µM | Potency (Tov-21-G) 28.2 µM | Potency ([1]; tumour line A) 35.5 µM | Potency ([1]; tumour line B) 11.2 µM | Potency ([1]; tumour line D) 5.01 µM | Potency (astro) 11.2 µM
inactive: activity, negative = cell killing [1, 6] -16%

C=CCc1ccc(O)c(OC)c1
inactive: Potency (PA-1) | Potency (Tov-21-G) | Potency (Tov112D) | activity, negative = cell killing [1, 7] -13.4% | activity, negative = cell killing [1, 8] 1.72% | activity, negative = cell killing [1, 10] -22.5% | activity, negative = cell killing [1, 6] 5.7% | Potency (astro) | max response [2] -0.084% and 3.11% | outcome [3]

CCCCCCCCCCCCCCCC[N+](C)(C)CCN(Cc1ccc(OC)cc1)c1ncccn1
active: Potency (PA-1) 15.8 µM | Potency (SKOV3) 20 µM | Potency (Tov112D) 20 µM | Potency ([1]; tumour line A) 8.91 µM | Potency ([1]; tumour line B) 14.1 µM
inactive: activity, negative = cell killing [1, 4] -23.1%

O=C(CCN1CCC(c2ccccc2)C1)c1ccc2c(c1)OCCO2 (stereo unspecified)
inactive: Potency (PA-1) | Potency (Tov-21-G) | Potency (Tov112D)

Oc1ccc(O)cc1
inactive: Potency (PA-1) | Potency (SKOV3) | Potency (Tov-21-G) | Potency (Tov112D) | activity, negative = cell killing [1, 6] -0.769% | max response [2] -4.09% | outcome [3]

Oc1c(Cl)cc(Cl)cc1Sc1cc(Cl)cc(Cl)c1O
active: Potency (astro) 10 µM
inactive: Potency (PA-1) | Potency (SKOV3) | Potency (Tov-21-G) | Potency (Tov112D) | outcome [3]

CN1CCCC(CC2c3ccccc3Sc3ccccc32)C1 (stereo unspecified)
active: Potency ([1]; tumour line A) 2.24 µM | Potency ([1]; tumour line B) 12.6 µM
inactive: Potency (PA-1) | Potency (Tov-21-G) | Potency (Tov112D) | activity, negative = cell killing [1, 4] 5.58%
